From PubChem BioAssay (EPA / NIEHS)
Values joined by “and” are separate entries in the source; they are usually repeats but may differ in a detail not shown here. Equal entries are not always repeated. Results filed as inconclusive are left out. Some structures have more than one record in an assay (separate samples or runs), and their calls can disagree. Active and inactive are the calls of the source. How the source made its calls, unless noted: active means hit-call score of the fitted dose curve at least 0.9, where 1 is the maximum; inactive means score below 0.9.

How the values were obtained:
[1] = molecular target: Retinoic acid receptor RXR-alpha (Homo sapiens) (UniProt P19793); assay: ATG_RXRa_TRANS: Attagene TRANS-FACTORIAL HepG2 Assay for human Retinoid X Receptor alpha (RXRa) (AID 2283012; active means hit-call score of the fitted dose curve at least 0.9, where 1 is the maximum)
Chain of Retinoic acid receptor RXR-alpha (Homo sapiens) (P19793 whole entry, looked up, the tested form may be a part): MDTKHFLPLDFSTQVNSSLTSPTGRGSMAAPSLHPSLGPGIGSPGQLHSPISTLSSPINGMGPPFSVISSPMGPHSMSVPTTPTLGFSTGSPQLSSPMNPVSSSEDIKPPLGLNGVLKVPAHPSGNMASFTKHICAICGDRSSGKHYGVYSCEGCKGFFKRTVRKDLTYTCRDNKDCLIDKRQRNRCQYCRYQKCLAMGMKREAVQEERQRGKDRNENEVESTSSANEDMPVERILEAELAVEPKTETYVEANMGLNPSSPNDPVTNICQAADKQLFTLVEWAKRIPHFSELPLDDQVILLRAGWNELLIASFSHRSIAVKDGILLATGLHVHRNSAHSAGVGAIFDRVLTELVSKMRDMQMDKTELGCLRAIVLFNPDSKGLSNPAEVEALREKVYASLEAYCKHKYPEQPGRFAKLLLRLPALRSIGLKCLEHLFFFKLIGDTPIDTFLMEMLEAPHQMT
In short: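 Transient transfection of human HepG2 with multiple GAL4-UAS reporter constructs; 24 h compound exposure; total RNA isolated, reverse-transcribed, PCR-amplified, 6-FAM labelled, HpaI-cut, resolved by capillary electrophoresis. Positive-direction fit versus DMSO.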

[2] = molecular target: human Retinoid X Receptor beta (RXRb), RXRB (gene 6257) (UniProt P28702); assay: ATG_RXRb_TRANS: Attagene TRANS-FACTORIAL HepG2 Assay for human Retinoid X Receptor beta (RXRb) (AID 2283013; active means hit-call score of the fitted dose curve at least 0.9, where 1 is the maximum)
Chain of human Retinoid X Receptor beta (RXRb), RXRB (gene 6257) (P28702 whole entry, looked up, the tested form may be a part): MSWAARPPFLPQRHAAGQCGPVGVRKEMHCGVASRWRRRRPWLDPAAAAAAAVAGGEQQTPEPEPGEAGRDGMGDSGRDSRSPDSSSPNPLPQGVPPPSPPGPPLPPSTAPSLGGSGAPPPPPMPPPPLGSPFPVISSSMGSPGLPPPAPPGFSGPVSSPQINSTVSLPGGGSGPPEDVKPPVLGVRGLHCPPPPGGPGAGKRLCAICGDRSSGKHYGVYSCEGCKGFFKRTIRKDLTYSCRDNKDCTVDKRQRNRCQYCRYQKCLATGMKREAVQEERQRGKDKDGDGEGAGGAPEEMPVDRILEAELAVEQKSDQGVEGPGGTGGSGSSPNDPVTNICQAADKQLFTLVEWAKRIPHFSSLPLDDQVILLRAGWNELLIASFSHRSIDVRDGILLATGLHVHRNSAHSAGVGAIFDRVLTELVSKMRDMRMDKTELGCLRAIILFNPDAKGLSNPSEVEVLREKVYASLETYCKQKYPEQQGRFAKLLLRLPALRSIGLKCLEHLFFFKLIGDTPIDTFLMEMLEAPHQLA
In short: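 Transfect HepG2 with GAL4-UAS multi-reporter constructs (chimeric NR-Gal4, TRANS format); dose compound 24 h; isolate RNA, RT-PCR, FAM primer extension, HpaI digest; quantify by capillary electrophoresis; positive direction vs DMSO.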

[3] = molecular target: human Thyroid Receptor alpha (THRa1), THRA (gene 7067) (UniProt P10827); assay: ATG_THRa1_TRANS: Attagene TRANS-FACTORIAL HepG2 Assay for human Thyroid Receptor alpha (THRa1) (AID 2283014; active means hit-call score of the fitted dose curve at least 0.9, where 1 is the maximum)
Chain of human Thyroid Receptor alpha (THRa1), THRA (gene 7067) (P10827 whole entry, looked up, the tested form may be a part): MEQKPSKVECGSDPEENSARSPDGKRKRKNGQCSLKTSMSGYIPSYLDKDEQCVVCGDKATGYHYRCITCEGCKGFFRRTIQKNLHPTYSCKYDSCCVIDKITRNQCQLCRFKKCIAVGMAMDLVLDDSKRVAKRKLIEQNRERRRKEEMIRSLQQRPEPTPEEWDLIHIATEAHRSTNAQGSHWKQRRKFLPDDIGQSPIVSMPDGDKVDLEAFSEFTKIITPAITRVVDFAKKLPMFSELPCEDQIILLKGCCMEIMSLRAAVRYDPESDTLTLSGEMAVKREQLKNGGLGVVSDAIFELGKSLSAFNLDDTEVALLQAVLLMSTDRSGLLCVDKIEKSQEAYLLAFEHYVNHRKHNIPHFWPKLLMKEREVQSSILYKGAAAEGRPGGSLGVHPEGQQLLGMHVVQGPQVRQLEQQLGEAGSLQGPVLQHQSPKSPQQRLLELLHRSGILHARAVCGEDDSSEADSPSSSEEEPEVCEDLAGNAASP
In short: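 HepG2 cells transiently transfected with chimeric NR-Gal4 and GAL4-UAS reporter units, dosed 24 h. Reporter mRNA quantified by RT-PCR, fluorescent labeling, HpaI digestion and capillary electrophoresis; gain-of-signal fit versus DMSO.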

[4] = read-out: E-selectin (Homo sapiens) (UniProt P16581); assay: BSK_3C_Eselectin: BioMAP Diversity Plus: 3C Assay for Eselectin Biomarker Activity (AID 2283015); settings: primary human endothelial cells (HUVEC); actives raise or lower the signal
In short: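 Primary human umbilical vein endothelial cells (3C system), read 24 h after compound addition; E-selectin measured by ELISA. Bidirectional curve fitting against DMSO baseline; cytotoxicity by parallel SRB total-protein staining.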

[5] = read-out: Interleukin-1 alpha (IL1a), IL1A (gene 3552); assay: BSK_BE3C_IL1a: BioMAP Diversity Plus: BE3C Assay for Interleukin-1 alpha (IL1a) Biomarker Activity (AID 2283016); settings: primary human bronchial epithelial cells; actives raise or lower the signal
In short: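 BE3C primary human bronchial epithelium; cpd 24 h; IL-1a by ELISA; bidirectional fit vs DMSO; parallel SRB (0.1% SRB, 10% TCA fix, 560 nm) for cytotoxicity.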

[6] = read-out: Monocyte Chemoattractant Protein-1 (MCP1), CCL2 (gene 6347); assay: BSK_3C_MCP1: BioMAP Diversity Plus: 3C Assay for Monocyte Chemoattractant Protein-1 (MCP1) Biomarker Activity (AID 2283017); settings: primary human endothelial cells (HUVEC); actives raise or lower the signal
In short: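 Human umbilical vein endothelial cells (3C system) exposed to chemicals for 24 h; MCP-1 quantified by ELISA against the DMSO baseline with bidirectional fitting, and parallel SRB staining used to assess cytotoxicity.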

[7] = read-out: Monocyte Chemoattractant Protein-1 (MCP1), CCL2 (gene 6347); assay: BSK_4H_MCP1: BioMAP Diversity Plus: 4H Assay for Monocyte Chemoattractant Protein-1 (MCP1) Biomarker Activity (AID 2283018); settings: primary human endothelial cells (HUVEC); actives raise or lower the signal
In short: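 ELISA read-out of MCP-1 from human vascular endothelial primary cells taken at 24 hours after compound exposure. Activity was fitted in both directions relative to DMSO, which served as negative control.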

[8] = read-out: Human Leukocyte Antigen - DR isotype (HLADR), HLA-DRA (gene 3122); assay: BSK_3C_HLADR: BioMAP Diversity Plus: 3C Assay for Human Leukocyte Antigen - DR isotype (HLADR) Biomarker Activity (AID 2283019); settings: primary human endothelial cells (HUVEC); actives raise or lower the signal
In short: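 HUVEC monoculture, HLA-DR measured by ELISA 24 h after chemical dosing. Fitted bidirectionally against DMSO baseline; parallel SRB staining assessed cytotoxicity, with 3C proliferation read by SRB at 48 h.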

[9] = read-out: Interleukin-8 (IL8), CXCL8 (gene 3576); assay: BSK_3C_IL8: BioMAP Diversity Plus: 3C Assay for Interleukin-8 (IL8) Biomarker Activity (AID 2283020); settings: primary human endothelial cells (HUVEC); actives raise or lower the signal
In short: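 ELISA read-out of IL-8 from human umbilical vein endothelium, measured 24 h after chemical dosing. Activity is expressed relative to DMSO negative control, with both increases and decreases fitted.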

[10] = molecular target: human Vitamin D Receptor (VDR), VDR (gene 7421) (UniProt P11473); assay: ATG_VDR_TRANS: Attagene TRANS-FACTORIAL HepG2 Assay for human Vitamin D Receptor (VDR) (AID 2283022; active means hit-call score of the fitted dose curve at least 0.9, where 1 is the maximum)
Chain of human Vitamin D Receptor (VDR), VDR (gene 7421) (P11473 whole entry, looked up, the tested form may be a part): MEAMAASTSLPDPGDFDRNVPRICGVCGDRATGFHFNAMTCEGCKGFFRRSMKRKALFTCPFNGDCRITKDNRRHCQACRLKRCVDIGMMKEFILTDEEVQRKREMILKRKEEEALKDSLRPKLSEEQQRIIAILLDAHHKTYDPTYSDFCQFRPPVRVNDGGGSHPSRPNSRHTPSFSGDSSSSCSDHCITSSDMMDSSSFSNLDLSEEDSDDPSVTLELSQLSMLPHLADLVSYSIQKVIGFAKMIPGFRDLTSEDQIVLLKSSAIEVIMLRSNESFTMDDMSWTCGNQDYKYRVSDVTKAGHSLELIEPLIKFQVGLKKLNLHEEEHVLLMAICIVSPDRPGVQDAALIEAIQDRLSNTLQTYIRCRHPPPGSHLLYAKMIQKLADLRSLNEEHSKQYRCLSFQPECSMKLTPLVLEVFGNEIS
In short: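 HepG2 cells were transiently transfected with GAL4-UAS reporter units and a chimeric VDR-Gal4 construct, then dosed for 24 hours. Reporter mRNA was quantified by RT-PCR, fluorescent labeling, HpaI digestion and capillary electrophoresis; gain of signal analysed vs DMSO.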

[11] = read-out: Matrix Metallopeptidase 1 (MMP1), MMP1 (gene 4312); assay: BSK_BE3C_MMP1: BioMAP Diversity Plus: BE3C Assay for Matrix Metallopeptidase 1 (MMP1) Biomarker Activity (AID 2283024); settings: primary human bronchial epithelial cells; actives raise or lower the signal
In short: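 Human bronchial epithelial cells (BE3C system) exposed to compound for 24 h; MMP1 then quantified by ELISA. Activity was fitted in both directions relative to DMSO.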

[12] = BSK_3C_Vis: BioMAP Diversity Plus: 3C Assay for Morphology Visualization (AID 2283025); settings: primary human endothelial cells (HUVEC);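 further: fitted both ways so gain or loss versus DMSO counts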;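 on AC50: light microscopy image of cell morphology used as background control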
In short: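 Chemicals were added to primary human umbilical vein endothelium, cells were incubated 24 h, and morphology was then visualized by light microscopy. Gain or loss of signal was fitted bidirectionally relative to DMSO.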

[13] = read-out: Pselectin, SELP (gene 6403); assay: BSK_4H_Pselectin: BioMAP Diversity Plus: 4H Assay for Pselectin Biomarker Activity (AID 2283026); settings: primary human endothelial cells (HUVEC); actives raise or lower the signal
In short: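 ELISA read-out of P-selectin on human umbilical vein endothelium after 24 h of dosing. Values derive from bidirectional fitting relative to DMSO. Parallel SRB protein staining flagged overt cytotoxicity.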

[14] = BSK_4H_SRB: Viability Assessment in the BioMAP Diversity Plus: 4H Assay (AID 2283027); settings: primary human endothelial cells (HUVEC);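 further: cells exposed to compound for 24 h before staining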;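 on AC50: curves fitted both ways versus DMSO so AC50 may be loss or gain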
In short: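 Human umbilical vein endothelial cells, 24 h after chemical dosing; total protein measured by 0.1% sulforhodamine B staining after 10% TCA fixation, read at 560 nm. Bidirectional fitting against DMSO.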

[15] = BSK_BE3C_SRB: Viability Assessment in the BioMAP Diversity Plus: BE3C Assay (AID 2283028); settings: primary human bronchial epithelial cells;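 on AC50: fitted both ways so AC50 may mark signal gain or loss versus DMSO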
In short: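 Human bronchial epithelial primary cells in confluent culture, 24 h after chemical dosing; total protein by 0.1% SRB staining after 10% TCA fixation, read at 560 nm. Bidirectional fitting versus DMSO baseline.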

[16] = read-out: Thrombomodulin, THBD (gene 7056); assay: BSK_3C_Thrombomodulin: BioMAP Diversity Plus: 3C Assay for Thrombomodulin Biomarker Activity (AID 2283029); settings: primary human endothelial cells (HUVEC); actives raise or lower the signal
In short: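 Read-out is ELISA of thrombomodulin on human umbilical vein endothelium 24 h after chemical dosing. Gain or loss of signal is scored relative to DMSO. Overt cytotoxicity is checked in parallel cultures by sulforhodamine B staining.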

[17] = read-out: Urokinase-type plasminogen activator receptor (uPAR), PLAUR (gene 5329); assay: BSK_4H_uPAR: BioMAP Diversity Plus: 4H Assay for Urokinase-type plasminogen activator receptor (uPAR) Biomarker Activity (AID 2283030); settings: primary human endothelial cells (HUVEC); actives raise or lower the signal
In short: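 Human umbilical vein endothelial cells in the 4H system, 24 h after chemical dosing. Cell-surface uPAR measured by ELISA, fitted in both directions versus DMSO; cytotoxicity checked by SRB total protein in parallel cultures.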

[18] = BSK_3C_SRB: Viability Assessment in the BioMAP Diversity Plus: 3C Assay (AID 2283023); settings: primary human endothelial cells (HUVEC);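 further: fitted both ways against DMSO so a hit may be signal rise or drop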
In short: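 Human umbilical vein endothelial cells in the 3C system, treated 24 h. Total protein measured by 0.1% sulforhodamine B staining after 10% TCA fixation, read at 560 nm; bidirectional fit versus DMSO.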

Measured: AC50

Chain of E-selectin (Homo sapiens) (P16581 whole entry, looked up): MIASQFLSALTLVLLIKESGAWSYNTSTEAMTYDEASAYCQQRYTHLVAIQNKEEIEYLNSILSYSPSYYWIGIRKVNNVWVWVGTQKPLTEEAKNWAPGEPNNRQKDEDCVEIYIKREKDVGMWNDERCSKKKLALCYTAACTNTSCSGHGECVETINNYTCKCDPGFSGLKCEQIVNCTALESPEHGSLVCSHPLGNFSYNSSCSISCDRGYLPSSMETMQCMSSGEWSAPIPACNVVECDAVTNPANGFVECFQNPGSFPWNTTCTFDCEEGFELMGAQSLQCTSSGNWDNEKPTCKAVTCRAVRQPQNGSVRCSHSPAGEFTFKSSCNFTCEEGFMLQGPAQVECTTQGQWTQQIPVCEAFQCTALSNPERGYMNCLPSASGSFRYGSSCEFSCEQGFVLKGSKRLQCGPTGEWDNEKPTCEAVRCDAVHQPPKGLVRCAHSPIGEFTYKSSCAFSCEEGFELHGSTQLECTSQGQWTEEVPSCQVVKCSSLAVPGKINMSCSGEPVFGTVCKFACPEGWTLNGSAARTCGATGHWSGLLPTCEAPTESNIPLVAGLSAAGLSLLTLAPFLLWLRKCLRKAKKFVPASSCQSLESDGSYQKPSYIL

CCCCOC(=O)CCCCCCCC(=O)OCCCC
inactive: [1] | [2] | [3] | [4] | [5] | [6] | [7] | [8] | [9] | [10] | [11] | [12] | [13] | [14] | [15] | [16] | [17]

CC/C=C\CC/C=C/CO
inactive: [1] | [2] | [3]

O=C1c2ccccc2C(=O)c2c(O)ccc(O)c21
inactive: [1] | [2] | [3] | [4] | [5] | [6] | [7] | [18] | [11] | [13] | [14] | [15] | [16]
active: [8] 8.08 µM | [9] 2.12 µM | [12] 13.6 µM | [17] 6.4 µM

O=C(Nc1ccc2c(O)c(N=Nc3ccc(N=Nc4ccc(S(=O)(=O)O)cc4)cc3)c(S(=O)(=O)O)cc2c1)c1ccccc1
inactive: [1] | [2] | [3] | [4] | [5] | [6] | [7] | [8] | [9] | [10] | [13] | [14] | [15] | [16] | [17]
active: [9] 20 µM | [11] 16 µM and 10.4 µM

Nc1ccc(NCCO)c([N+](=O)[O-])c1
active: [2] 18.1 µM
inactive: [1] | [3]

O=C1OC[C@H](Cc2cccc(O)c2)[C@H]1Cc1cccc(O)c1
inactive: [1] | [2] | [3] | [4] | [5] | [6] | [7] | [8] | [9] | [11] | [12] | [13] | [14] | [15] | [16] | [17]

C=C(C)[C@H]1CC=C(C)C(=O)C1
inactive: [1] | [2] | [3] | [4] | [5] | [6] | [7] | [8] | [9] | [10] | [11] | [12] | [13] | [14] | [15] | [16] | [17]

C=CCCC(=O)/C=C/C1C(C)=CCCC1(C)C (stereo not drawn)
inactive: [1] | [3] | [10]
active: [2] 25.2 µM

C[Si](C)(C)O[Si](C)(C)C
inactive: [1] | [2] | [3]

COc1ccc(CCC(C)=O)cc1
inactive: [1] | [2] | [3] | [10]

c1ccc(CCc2ccccc2)cc1
active: [4] 28.7 µM | [5] 27 µM | [6] 28.5 µM | [7] 32.1 µM | [8] 15.3 µM | [9] 25.8 µM | [11] 20 µM | [12] 8.8 µM | [13] 35.7 µM | [14] 31 µM | [15] 33.2 µM | [16] 20 µM | [17] 32.2 µM
inactive: [1] | [2] | [3]

Cc1ccc(S(=O)(=O)Oc2ccc(N=Nc3ccc(-c4ccc(N=Nc5c(O)ccc6cc(S(=O)(=O)O)cc(S(=O)(=O)O)c56)c(C)c4)cc3C)cc2)cc1
inactive: [1] | [2] | [3] | [10]

Clc1cc(Cl)c(-c2c(Cl)c(Cl)cc(Cl)c2Cl)cc1Cl
active: [4] 13.8 µM | [5] 1.98 µM | [6] 16 µM | [7] 8.9 µM | [8] 15.2 µM | [9] 1.98 µM | [12] 19.9 µM | [13] 10 µM | [14] 18.8 µM | [17] 17.4 µM
inactive: [1] | [2] | [3] | [11] | [15] | [16]

BrCc1cccc(Oc2ccccc2)c1
active: [2] 66.9 µM
inactive: [1] | [3] | [10]

CCCC(=O)C(CC)Sc1ccoc1C (stereo not drawn)
inactive: [1] | [3] | [10]
active: [2] 46.1 µM

CC(C)=CCCC(C)CCOC=O (stereo not drawn)
inactive: [1] | [2] | [3] | [10]

Nc1ccccc1[N+](=O)[O-]
inactive: [1] | [2] | [3]

COc1ccc(N)c([N+](=O)[O-])c1
inactive: [1] | [2] | [3] | [10]

CCCOC(=O)c1c(Cl)c(Cl)c(Cl)c(Cl)c1C(=O)OCCC
inactive: [1] | [3] | [10]
active: [2] 10.6 µM

O=C(Nc1ccc2c(c1)Cc1ccccc1-2)C(F)(F)F
inactive: [1] | [2] | [3]

COc1ccc(CCO)cc1
inactive: [1] | [2] | [3] | [10]

C[C@H]1C[C@@H](O)CC(C)(C)C1
inactive: [1] | [3]

N#Cc1ccc(CC(=O)c2cccc(C(F)(F)F)c2)cc1
active: [1] 26.4 µM | [2] 5.99 µM | [3] 42 µM
inactive: [10]

c1ccc2[nH]cnc2c1
inactive: [1] | [3]

CCc1cc(C(C)(C)C)c(O)c(C(C)(C)C)c1
inactive: [10]
active: [1] 11.3 µM | [2] 0.325 µM
